Assay results taken from PubChem BioAssay AID1159580 (chemical genetic matrix, 2015).
The campaign covered roughly 5,500 compounds. About 2,000 (36%) were called active. Inconclusive results (about 18%) are left out. Cut-off read from the data, not from the text of the source: active = normalized growth mostly below about 0.91 (no sharp cut-off); inconclusive = no clear call, values can overlap the other calls; inactive = mostly above about 0.92. Some of the results follow.

Assay: chemical genetic growth profiling, strain panel (AID 1159580);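 note: tested at 20 µM; growth read once vehicle control cultures reached saturation at 30 °C; 1 = growth at the plate median or of vehicle wells; lower values mean less growth of the strain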
Conditions: growth OD

Measured: normalized growth

CCOP(=S)(OCC)SCCSCC
inactive: S. cerevisiae deletion strains, locus YAL013W, strain DEP1, hits give low values 0.992 | S. cerevisiae deletion strains, locus YBR021W, strain FUR4, hits give low values 1 | S. cerevisiae deletion strains, locus YBR229C, strain ROT2, hits give low values 0.955 | S. cerevisiae deletion strains, locus YCL029C, strain bik1, hits give low values 0.977 | S. cerevisiae deletion strains, locus YDL035C, strain GPR1, hits give low values 0.964 | S. cerevisiae deletion strains, locus YDL074C, strain BRE1, hits give low values 0.896 | S. cerevisiae deletion strains, locus YDL101C, strain DUN1, hits give low values 0.977 | S. cerevisiae deletion strains, locus YDL134C, strain PPH21, hits give low values 0.983 | S. cerevisiae deletion strains, locus YDL185W, strain tfp1, hits give low values 0.956 | S. cerevisiae deletion strains, locus YDL192W, strain arf1, hits give low values 0.981 | S. cerevisiae deletion strains, locus YDR101C, strain arx1, hits give low values 0.991 | S. cerevisiae deletion strains, locus YDR150W, strain NUM1, hits give low values 0.975 | S. cerevisiae deletion strains, locus YDR162C, strain NBP2, hits give low values 0.967 | S. cerevisiae deletion strains, locus YDR318W, strain mcm21, hits give low values 0.97 | S. cerevisiae deletion strains, locus YDR388W, hits give low values 0.984 | S. cerevisiae deletion strains, locus YDR502C, strain sam2, hits give low values 0.986 | S. cerevisiae deletion strains, locus YEL061C, strain CIN8, hits give low values 0.983 | S. cerevisiae deletion strains, locus YER110C, hits give low values 0.985 | S. cerevisiae deletion strains, locus YER155C, strain BEM2, hits give low values 0.989 | S. cerevisiae deletion strains, locus YER167W, strain BCK2, hits give low values 0.992 | S. cerevisiae deletion strains, locus YGL078C, strain dbp3, hits give low values 0.996 | S. cerevisiae deletion strains, locus YGL086W, strain mad1, hits give low values 0.991 | S. cerevisiae deletion strains, locus YGL248W, strain PDE1, hits give low values 0.972 | S. cerevisiae deletion strains, locus YGR078C, strain PAC10, hits give low values 0.965 | S. cerevisiae deletion strains, locus YGR135W, strain pre9, hits give low values 0.982 | S. cerevisiae deletion strains, locus YGR229C, strain SMI1, hits give low values 0.968 | S. cerevisiae deletion strains, locus YGR252W, strain gcn5, hits give low values 0.992 | S. cerevisiae deletion strains, locus YHR030C, strain SLT2, hits give low values 0.992 | S. cerevisiae deletion strains, locus YHR079C, strain IRE1 (second series), hits give low values 0.997 | S. cerevisiae deletion strains, locus YHR094C, strain hxt1, hits give low values 0.991 | S. cerevisiae deletion strains, locus YHR129C, strain ARP1, hits give low values 0.976 | S. cerevisiae deletion strains, locus YHR200W, strain rpn10, hits give low values 0.994 | S. cerevisiae deletion strains, locus YIL066C, strain RNR3, hits give low values 0.977 | S. cerevisiae deletion strains, locus YIL073C, strain SPO22, hits give low values 0.982 | S. cerevisiae deletion strains, locus YIL125W, strain kgd1, hits give low values 0.975 | S. cerevisiae deletion strains, locus YIR030C, strain dcg1, hits give low values 0.996 | S. cerevisiae deletion strains, locus YJL095W, strain BCK1, hits give low values 0.97 | S. cerevisiae deletion strains, locus YJL134W, strain LCB3, hits give low values 0.98 | S. cerevisiae deletion strains, locus YJL168C, strain set2, hits give low values 0.992 | S. cerevisiae deletion strains, locus YJL187C, strain SWE1 (second series), hits give low values 0.979 | S. cerevisiae deletion strains, locus YJR043C, strain POL32, hits give low values 0.991 | S. cerevisiae deletion strains, locus YJR075W, strain HOC1, hits give low values 0.961 | S. cerevisiae deletion strains, locus YKL009W, strain mrt4, hits give low values 0.944 | S. cerevisiae deletion strains, locus YKL068W, hits give low values 0.977 | S. cerevisiae deletion strains, locus YKL085W, strain MDH1 (second series), hits give low values 0.979 | S. cerevisiae deletion strains, locus YKL085W, strain MDH1, hits give low values 0.979 | S. cerevisiae deletion strains, locus YKL190W, strain CNB1, hits give low values 0.964 | S. cerevisiae deletion strains, locus YKR001C, strain vps1, hits give low values 0.976 | S. cerevisiae deletion strains, locus YLR039C, strain RIC1, hits give low values 0.937 | S. cerevisiae deletion strains, locus YLR058C, strain SHM2, hits give low values 0.972 | S. cerevisiae deletion strains, locus YLR102C, strain apc9, hits give low values 0.988 | S. cerevisiae deletion strains, locus YLR262C, strain YPT6, hits give low values 0.878 | S. cerevisiae deletion strains, locus YLR268W, strain sec22, hits give low values 0.975 | S. cerevisiae deletion strains, locus YLR330W, strain CHS5, hits give low values 0.974 | S. cerevisiae deletion strains, locus YLR342W, strain FKS1 (second series), hits give low values 1.03 | S. cerevisiae deletion strains, locus YLR371W, strain rom2, hits give low values 0.999 | S. cerevisiae deletion strains, locus YLR418C, strain cdc73, hits give low values 0.947 | S. cerevisiae deletion strains, locus YML016C, strain PPZ1, hits give low values 0.982 | S. cerevisiae deletion strains, locus YML032C, strain rad52, hits give low values 0.99 | S. cerevisiae deletion strains, locus YML124C, strain tub3, hits give low values 0.995 | S. cerevisiae deletion strains, locus YMR078C, strain ctf18, hits give low values 0.978 | S. cerevisiae deletion strains, locus YMR223W, strain ubp8, hits give low values 0.992 | S. cerevisiae deletion strains, locus YMR263W, strain SAP30, hits give low values 0.975 | S. cerevisiae deletion strains, locus YMR307W, strain GAS1, hits give low values 1.04 | S. cerevisiae deletion strains, locus YNL067W, strain RPL9B, hits give low values 0.972 | S. cerevisiae deletion strains, locus YNL128W, strain TEP1, hits give low values 0.945 | S. cerevisiae deletion strains, locus YNL153C, strain GIM3, hits give low values 0.978 | S. cerevisiae deletion strains, locus YNL233W, strain BNI4, hits give low values 0.99 | S. cerevisiae deletion strains, locus YNL250W, strain rad50, hits give low values 0.979 | S. cerevisiae deletion strains, locus YNL271C, strain bni1, hits give low values 0.994 | S. cerevisiae deletion strains, locus YNL298W, strain CLA4, hits give low values 0.982 | S. cerevisiae deletion strains, locus YNL307C, strain MCK1, hits give low values 0.993 | S. cerevisiae deletion strains, locus YNL322C, strain KRE1, hits give low values 0.976 | S. cerevisiae deletion strains, locus YNR052C, strain pop2, hits give low values 0.998 | S. cerevisiae deletion strains, locus YOL006C, strain TOP1, hits give low values 0.846 | S. cerevisiae deletion strains, locus YOL012C, strain htz1 0.792 | S. cerevisiae deletion strains, locus YOL147C, strain pex11, hits give low values 0.991 | S. cerevisiae deletion strains, locus YOR061W, strain CKA2, hits give low values 0.96 | S. cerevisiae deletion strains, locus YOR069W, strain VPS5, hits give low values 0.997 | S. cerevisiae deletion strains, locus YOR136W, strain idh2, hits give low values 0.995 | S. cerevisiae deletion strains, locus YOR144C, strain elg1, hits give low values 0.99 | S. cerevisiae deletion strains, locus YOR184W, strain ser1, hits give low values 0.956 | S. cerevisiae deletion strains, locus YOR316C, strain cot1, hits give low values 0.973 | S. cerevisiae deletion strains, locus YPL055C, strain LGE1, hits give low values 0.949 | S. cerevisiae deletion strains, locus YPL241C, strain CIN2, hits give low values 0.976 | S. cerevisiae deletion strains, locus YPR119W, strain clb2, hits give low values 0.99 | S. cerevisiae deletion strains, locus YPR141C, strain kar3, hits give low values 0.968 | S. cerevisiae deletion strains, locus YPR163C, strain tif3, hits give low values 0.999 | S. cerevisiae deletion strains, locus YPR167C, strain met16, hits give low values 0.988 | S. cerevisiae deletion strains, strain wtn01, hits give low values 0.995 | S. cerevisiae strains, strain wild type, hits give low values 0.979
